The values that follow come from PubChem BioAssay (NCATS).

Test [1] in a line: qHTS drug screen for cell cycle checkpoint inhibitors in PARPi-resistant BRCA-mutant ovarian cancer cell lines. (AID 1963452; calls by dose curve). The note with it: PEO1/OlaR viability, CellTiter-Glo luminescence, 96 h, stronger effect = lower value. The gist of the method:
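PEO1, PEO4 and PEO1/OlaR ovarian cancer cells, 600 per well, exposed 96 h at 37C to a dilution series. Viability read by CellTiter-Glo luminescence, normalized to DMSO and empty wells; activity summarized as Z-AUC.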
On the technique in general: Quantitative high-throughput screening tests each substance at several concentrations.

A short description of test [2]: Quantitative High-Throughput drug screen in 47 multiple myeloma cell lines against the NCATS MIPE library collection: KMS28BM_JCRB cell viability assay (AID 1919874). Further: nearly all actives have a fitted effect of over 35% in size. Further: potency means the concentration at half of the fitted maximal effect. The procedure, abridged: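 qHTS format: cells plated (500/well), pin-dosed with MIPE 4.0 compounds, kept 48 h at 37 °C. Readout was CellTiter-Glo luminescence, median RLU.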
Test [3] in a line: qHTS for identification of novel therapeutic agents for treatment of microphthalmiaassociated transcription factor (MiT) renal cell carcinoma (RCC) (AID 1963991; calls by dose curve; further: potency means the concentration at half of the fitted maximal effect;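 on z-score: curves scaled with 100% = DMSO viability and 0% = empty wells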). The note with it: CellTiter-Glo, 48 h; for Potency: active = Z-AUC below -0.8 in all three lines; for z-score: stronger effect = lower value. The procedure, abridged: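 UOK109/UOK124/UOK145 (TFE3 fusions, three partners); 500 cells/well; MIPE v4.0, 1912 cpds, 11 conc.; 48 h, 37 C; CellTiter-Glo, 15 min RT; lum. Norm.: DMSO 100%, empty 0%.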

The subject of test [4] is 3D7. Nature of the test: qHTS profiling for inhibitors of Plasmodium falciparum proliferation (AID 504749). Further: potency means the concentration at half of the fitted maximal effect; nearly all actives have a fitted effect of over 60% in size. The note with it: P. falciparum in erythrocytes, SYBR Green DNA, 72 h; series mostly up to 28.7 µM. The procedure, abridged: (§1)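 Quantitative HTS: compounds pinned into medium, infected erythrocytes added (0.3% parasitemia, 2.5% hematocrit), 72 h culture at 37 C under 5% CO2. Saponin/Triton lysis with SYBR Green I, overnight RT, then fluorescence read.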

Test [5] deals with 7G8. The test is described as above. The note with it: P. falciparum in erythrocytes, SYBR Green DNA, 72 h; series mostly up to 28.7 µM. The procedure, abridged:
as §1

Test [6] relates to AA1029. Described as above. The note with it: P. falciparum in erythrocytes, SYBR Green DNA, 72 h; series mostly up to 28.7 µM. The gist of the method:
as §1

In test [7] the test system is AS120. Described as above. The note with it: P. falciparum in erythrocytes, SYBR Green DNA, 72 h; series mostly up to 28.7 µM. The procedure, abridged: as §1
In test [8] the test system is ATS95. The test is described as above. The note with it: P. falciparum in erythrocytes, SYBR Green DNA, 72 h; series mostly up to 28.7 µM. The procedure, abridged:
as §1

Where [9] appears, read: measured here: PEO1 parental Z-AUC.
Where [10] appears, read: TFE3-RCC UOK109 viability, measured here: UOK109 Z-AUC.
Setting [11] is: TFE3-RCC viability, measured here: UOK124 Z-AUC.
The mark [12] stands for this setting: TFE3-RCC viability, measured here: UOK145 Z-AUC.

Records with an inconclusive call do not appear. Activity calls are given as the source filed them. Unless noted, the call rests on the fitted dose curve; in most records, active means well fitted curve in the direction sought with a large enough effect; inconclusive means small, poorly fitted or top-dose-only effect, or another doubt; inactive means no such curve, though single readings can be large; an effect the other way counts as inactive or inconclusive.

In the case of `N#Cc1c(C2CCNCC2)cc(-c2c(O)cccc2OCC2CC2)nc1N`, the Z-AUC in test [1] is 0.339 (inactive); in test [1] (setting [9]) it was 0.598; in test [1] (measured here: PEO4 Z-AUC) it was 0.733.

As for `CCc1cnn2c(NCc3ccc[n+]([O-])c3)cc(N3CCCC[C@@H]3CCO)nc12`, the Potency is 29.6 nM (active) in test [2] and 59 nM (active) in test [3] (TFE3-RCC UOK109 viability). In addition, the z-score in test [3] (setting [10]) was -2.34; in test [3] (setting [11]), -1.76; in test [3] (setting [12]), -1.93.

`O=C(Nc1nnc(-c2ccco2)o1)c1cc(-c2ccccc2)nc2ccccc12`: the Z-AUC in test [1] is 1.38 (inactive); in test [1] (setting [9]), 0.606; in test [1] (measured here: PEO4 Z-AUC) it was 0.601.

Consider `Cn1c(Nc2ccc(C(F)(F)F)cc2)nc2cc(Oc3ccnc(-c4ncc(C(F)(F)F)[nH]4)c3)ccc21`, for which the Z-AUC in test [1] was -0.152 (inactive); in test [1] (setting [9]), -0.11; in test [1] (measured here: PEO4 Z-AUC), -1.19.

With `CS[C@H]1SC[C@@H]2C(=O)N(C)[C@H](C(C)C)C(=O)OC[C@H](NC(=O)c3cnc4ccccc4n3)C(=O)N[C@H](C)C(=O)N(C)[C@@H]1C(=O)N(C)[C@H](C(C)C)C(=O)OC[C@H](NC(=O)c1cnc3ccccc3n1)C(=O)N[C@H](C)C(=O)N2C`, the Potency in test [2] was 1.7 nM (active); in test [3] (TFE3-RCC UOK109 viability) it was 8.33 nM (active). In addition, the z-score in test [3] (setting [10]) was -2.31; in test [3] (setting [11]) it was -3.01; in test [3] (setting [12]) it was -2.26.

`Cc1onc(-c2ccccc2)c1C(=O)N[C@@H]1C(=O)N2[C@@H](C(=O)O)C(C)(C)S[C@@H]12`: the Potency entry in test [2] was “inactive”. The figures for the z-score in test [3] (setting [10]), in test [3] (setting [11]) and in test [3] (setting [12]) were 2.05, 0.727 and 1.83, respectively.

Turning to `CCN(CC)CCNC(=O)c1c(C)[nH]c(C=C2C(=O)Nc3ccc(F)cc32)c1C`, the Potency was 5400 nM (active) in test [2] and 34000 nM (active) in test [3] (TFE3-RCC UOK109 viability). For the same compound, the z-score is -1.15 in test [3] (setting [10]), -1.68 in test [3] (setting [11]) and -1.38 in test [3] (setting [12]).

Regarding `CN1CCc2c(c3ccccc3n2Cc2ccc(C(=O)NO)cc2)C1`, the Z-AUC was -0.848 (inactive) in test [1], -0.74 in test [1] (setting [9]) and -1.03 in test [1] (measured here: PEO4 Z-AUC).

On to `CC(O)(C#Cc1ccc2c(c1)N(c1nc(N)ncc1Cl)CC2)c1nccs1` (stereo not given), for which the Z-AUC in test [1] is -0.29 (inactive); in test [1] (setting [9]), -0.463; in test [1] (measured here: PEO4 Z-AUC), -0.647.

With `COc1cc(C)c(C=CC(C)=CC=CC(C)=CC(=O)O)c(C)c1C`, in test [2], the Potency result was “inactive”. The z-score worked out at 0.993 in test [3] (setting [10]), 0.342 in test [3] (setting [11]) and 1.02 in test [3] (setting [12]).

Turning to `O=C1NC(=O)C(=Cc2ccc3nccc(-c4ccncc4)c3c2)S1`, the Potency in test [2] is 372 nM (active); in test [3] (TFE3-RCC UOK109 viability), 833 nM (active). For the same compound, the z-score is -1.04 in test [3] (setting [10]), -1.39 in test [3] (setting [11]) and -1.83 in test [3] (setting [12]).

Consider `CC(C)N(CC[C@H](c1ccccc1)c1cc(CO)ccc1O)C(C)C`, for which, in test [2], the Potency is 1050 nM (active). In addition, the z-score in test [3] (setting [10]) is 0.828; in test [3] (setting [11]), 0.666; in test [3] (setting [12]), 0.832.

For `N[C@H]1CN(c2c(F)cc3c(=O)c(C(=O)O)cn(C4C[C@@H]4F)c3c2Cl)CC12CC2` (stereo not given in full), the Potency entry in test [2] is “inactive”. In addition, the results for the z-score in test [3] (setting [10]), in test [3] (setting [11]) and in test [3] (setting [12]) were 0.717, 1.4 and -0.145, respectively.

Take `CCCCCCCCCCCC(CC1OC(=O)C1CCCCCC)OC(=O)C(CC(C)C)NC=O` (stereo not given): the Potency result in test [2] was “inactive”. Also, the z-score was 0.558 in test [3] (setting [10]), -0.129 in test [3] (setting [11]) and 0.669 in test [3] (setting [12]). In addition, the Potency in test [4] was 1120 nM (active); in test [5] it was 2510 nM (active); in test [6], 447 nM (active); in test [7] it was 316 nM (active); in test [8], 794 nM (active).
